Source: PubChem BioAssay (NCATS)
Inconclusive results are not listed. Active and inactive are the calls of the source. Unless noted, calls come from the whole dose curve; as a rule, active = well fitted cell-killing curve with a large enough effect; inconclusive = small, poorly fitted or top-dose-only effect, or effect the other way; inactive = no such curve, though single readings can be large or run the other way.

Legend:
[1] = Quantitative High-Throughput drug screen in 47 multiple myeloma cell lines against the NCATS MIPE library collection: UTMC2_PLB cell viability assay (AID 1919868); settings: CellTiter-Glo ATP luminescence, 48 h; viability (% of DMSO control): at 45.8 µM (top of the series); note: nearly all actives have a fitted effect of over 55% in size; note: potency is the fitted concentration of half-maximal effect;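 for viability (% of DMSO control): 100% = DMSO-only wells and 0% = media-only wells without cells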
Summary of the method: (§1)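 MIPE 4.0 approved/investigational drugs; 500 cells/well; 48 h 37 °C humidified 5% CO2; CTG luminescence readout; DMSO = 100%, media = 0% viability.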

[2] = Quantitative High-Throughput drug screen in 47 multiple myeloma cell lines against the NCATS MIPE library collection: PE2_PLB cell viability assay (AID 1919869); note: nearly all actives have a fitted effect of over 35% in size; note: potency is the fitted concentration of half-maximal effect
Summary of the method: as §1

[3] = Quantitative High-Throughput drug screen in 47 multiple myeloma cell lines against the NCATS MIPE library collection: PCM6_Riken cell viability assay (AID 1919870); note: nearly all actives have a fitted effect of over 30% in size; note: potency is the fitted concentration of half-maximal effect
Summary of the method: as §1

[4] = Quantitative High-Throughput drug screen in 47 multiple myeloma cell lines against the NCATS MIPE library collection: RPMI8226_ATCC cell viability assay (AID 1919871); note: nearly all actives have a fitted effect of over 30% in size; note: potency is the fitted concentration of half-maximal effect
Summary of the method: as §1

[5] = Quantitative High-Throughput drug screen in 47 multiple myeloma cell lines against the NCATS MIPE library collection: OPM2_DSMZ cell viability assay (AID 1919872); note: nearly all actives have a fitted effect of over 30% in size; note: potency is the fitted concentration of half-maximal effect
Summary of the method: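 Primary qHTS used for cherry-picking: cells at 500/well, library compounds for 48 h (37C, 5% CO2), luminescent ATP assay.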

[6] = Quantitative High-Throughput drug screen in 47 multiple myeloma cell lines against the NCATS MIPE library collection: KMS11_JCRBsus cell viability assay (AID 1919873); note: nearly all actives have a fitted effect of over 50% in size; note: potency is the fitted concentration of half-maximal effect
Summary of the method: as §1

[7] = Quantitative High-Throughput drug screen in 47 multiple myeloma cell lines against the NCATS MIPE library collection: KMS28BM_JCRB cell viability assay (AID 1919874); note: nearly all actives have a fitted effect of over 35% in size; note: potency is the fitted concentration of half-maximal effect
Summary of the method: as §1

[8] = qHTS for identification of novel therapeutic agents for treatment of microphthalmiaassociated transcription factor (MiT) renal cell carcinoma (RCC) (AID 1963991; calls by dose curve; note: potency is the fitted concentration of half-maximal effect); settings: CellTiter-Glo, 48 h; for z-score: stronger effect = lower value
Summary of the method: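 Curves over 11 concentrations were fitted to CellTiter-Glo luminescence, scaled between empty wells (0%) and DMSO (100%) viability. Cells were UOK109, UOK124 and UOK145 TFE3-fusion RCC lines at 500/well, exposed 48 hours at 37 C.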

[9] = Quantitative High-Throughput drug screen in 47 multiple myeloma cell lines against the NCATS MIPE library collection: VP6_DJ cell viability assay (AID 1919867); note: potency is the fitted concentration of half-maximal effect; nearly all actives have a fitted effect of over 40% in size
Summary of the method: as §1

[10] = qHTS drug screen for cell cycle checkpoint inhibitors in PARPi-resistant BRCA-mutant ovarian cancer cell lines. (AID 1963452; calls by dose curve); settings: PEO1/OlaR viability, CellTiter-Glo luminescence, 96 h, stronger effect = lower value
Summary of the method: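 PEO1, PEO4 and PEO1/OlaR ovarian cancer cells, 600 per well, exposed 96 h at 37C to a dilution series. Viability read by CellTiter-Glo luminescence, normalized to DMSO and empty wells; activity summarized as Z-AUC.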

[11] = TFE3-RCC UOK109 viability, measured here: UOK109 Z-AUC
[12] = TFE3-RCC viability, measured here: UOK124 Z-AUC
[13] = TFE3-RCC viability, measured here: UOK145 Z-AUC
[14] = measured here: PEO1 parental Z-AUC

C[C@H]1[C@H](NC(=O)C(=NOC(C)(C)C(=O)O)c2csc(N)n2)C(=O)N1S(=O)(=O)O
Potency [1]: inactive | Potency [2]: inactive | Potency [3]: inactive | Potency [4]: inactive | Potency [5]: inactive | Potency [6]: inactive | Potency [7]: inactive | z-score [8, 11]: 1.25 | z-score [8, 12]: 0.648 | z-score [8, 13]: 1.65

OC[C@H]1O[C@@H](n2cnc3c2NC=NC[C@@H]3O)C[C@H]1O
Potency [1]: inactive | Potency [2]: 11.8 µM (active) | Potency [4]: inactive | Potency [5]: inactive | z-score [8, 11]: 0.518 | z-score [8, 12]: 0.532 | z-score [8, 13]: 0.196

COc1ccc2c(Oc3ccc(NC(=O)c4c(C)n(CC(C)(C)O)n(-c5ccccc5)c4=O)cc3F)ccnc2c1
Potency [9]: 11.8 µM (active) | Potency [4]: 23.5 µM (active) | Z-AUC [10]: -0.152 (inactive) | Z-AUC [10, 14]: 0.199 | Z-AUC ([10]; measured here: PEO4 Z-AUC): 0.0396

CO[C@H]1C=CO[C@@]2(C)Oc3c(C)c(O)c4c(O)c(c5c(c4c3C2=O)NC2(CCN(CC(C)C)CC2)N=5)=NC(=O)C(C)=CC=C[C@H](C)[C@H](O)[C@@H](C)[C@@H](O)[C@@H](C)[C@H](OC(C)=O)[C@H]1C
Potency [1]: inactive | Potency [2]: inactive | Potency [4]: 16.6 µM (active) | Potency [5]: inactive | Potency [6]: inactive | Potency [7]: inactive | z-score [8, 11]: 0.267 | z-score [8, 12]: 0.0618 | z-score [8, 13]: 0.486

NC(=O)c1ccc2nc(-c3ccc(Oc4ccc(Cl)cc4)cc3)[nH]c2c1
Potency [9]: 6.62 µM (active) | Potency [3]: inactive | Potency [6]: 11.8 µM (active) | Z-AUC [10]: -1.56 (inactive) | Z-AUC [10, 14]: -1.26 | Z-AUC ([10]; measured here: PEO4 Z-AUC): -1.18

O=C1NC(=O)C(=Cc2ccc(-c3ccc(F)cc3)o2)S1
Potency [1]: inactive | Potency [2]: 8.33 µM (active) | Potency [3]: 7.43 µM (active) | Potency [5]: inactive | Potency [6]: inactive | Potency [7]: inactive

CC(=NNC(=S)N1CCC1)c1ccccn1
Potency [1]: inactive | Potency [2]: inactive | Potency [4]: 0.0042 µM (active) | Potency [5]: 0.0074 µM (active) | Potency [6]: 0.0033 µM (active) | Potency [7]: 0.0083 µM (active) | Potency ([8]; TFE3-RCC UOK109 viability, active = Z-AUC below -0.8 in all three lines): 0.00332 µM (active) | z-score [8, 11]: -4 | z-score [8, 12]: -1.96 | z-score [8, 13]: -2.39

CC1(C)CCC2=C(O1)c1ccccc1C(=O)C2=O
Potency [1]: 20.9 µM (active) | Potency [2]: 20.9 µM (active) | Potency [3]: 20.9 µM (active) | Potency [5]: 16.6 µM (active) | Potency [6]: 26.4 µM (active) | Z-AUC [10]: 0.0983 (inactive) | Z-AUC [10, 14]: -0.291 | Z-AUC ([10]; measured here: PEO4 Z-AUC): 0.134

CC(=O)O[C@]1(C(C)=O)CC[C@@H]2[C@@H]3C[C@H](C)C4=CC(=O)CC[C@]4(C)[C@H]3CC[C@@]21C
Potency [9]: 14.8 µM (active) | Potency [6]: 20.9 µM (active)

O=C(Nc1cccc(Br)c1)c1cccc(S(=O)(=O)N2CCCCCC2)c1
Potency [9]: 16.6 µM (active) | Potency [6]: 18.7 µM (active) | Z-AUC [10]: -0.479 (inactive) | Z-AUC [10, 14]: 0.243 | Z-AUC ([10]; measured here: PEO4 Z-AUC): -0.0385

CC(=O)Oc1cc2c(s1)CCN(C(C(=O)C1CC1)c1ccccc1F)C2 (stereo unspecified)
Potency [9]: 1.32 µM (active) | Potency [3]: 1.48 µM (active) | Z-AUC [10]: 0.888 (inactive) | Z-AUC [10, 14]: 0.469 | Z-AUC ([10]; measured here: PEO4 Z-AUC): 0.814

CC1CCC(C(=O)N(c2cc(C#CC(C)(C)C)sc2C(=O)O)C2CCC(O)CC2)CC1 (stereo unspecified)
Potency [9]: 26.4 µM (active) | Potency [3]: 20.9 µM (active) | Potency [5]: inactive | Z-AUC [10]: 0.0164 (inactive) | Z-AUC [10, 14]: -0.415 | Z-AUC ([10]; measured here: PEO4 Z-AUC): -0.158 | z-score [8, 11]: 1.18 | z-score [8, 12]: 1.68 | z-score [8, 13]: 0.196

O=c1cc(CN2CCOCC2)occ1OCCCCCSc1ccnc2cc(C(F)(F)F)ccc12
Potency [1]: 9.35 µM (active) | Potency [2]: 7.43 µM (active) | Potency [3]: 9.35 µM (active) | Potency [4]: inactive | Potency [5]: 11.8 µM (active) | Potency [6]: 23.5 µM (active) | Z-AUC [10]: -0.111 (inactive) | Z-AUC [10, 14]: -0.421 | Z-AUC ([10]; measured here: PEO4 Z-AUC): -0.0909
